Data on 40 molecules can be found in PubChem BioAssay (NCI).

About 83,000 compounds went through this panel and 20% of them were active in at least one assay; those are over-represented in the sample as a whole.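 Activity criterion: percent growth below 10, measured after cells in 96-well plates were exposed to a single compound concentration for 48 hours.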 A number with no mark means an inactive call. The source made the active and inactive calls.

In the experiment the test system is A498 renal. The experiment in a line: NCI-60 one-dose screen, 48 h (100 = growth as untreated, 0 = no growth, -100 = all killed). Particulars: 10 µM unless noted. As to the method: Growth inhibition of the A498 human tumor cell line is measured as a screen for anti-cancer activity. Cells are grown in 96 well plates and exposed to the test compound for 48 hours. Compounds are tested at a single concentration, which is 10^-5 M for most compounds. The reported endpoint is percent growth (GI% or GIPRCNT), where numbers from 0 - 100% represent growth inhibition, and numbers from -100% - 0 represent cell death. For example, a value of 40 represents 60% growth inhibition. A value of 0 means no net growth occurred over the course of the experiment. A value of -40 indicates 40% of cells at the beginning of the experiment died by the end of the experiment. A value of -100 means all cells are dead at the end of the experiment.
NCI-60 Human Tumor Cell Lines Screen was performed using the standard one-dose NCI protocol, which is described in more detail at https://dtp.cancer.gov/discovery_development/nci-60/default.htm.
Compounds with GIPRCNT values below 10 were considered active. Activity score was based on GIPRCNT using the following formula: […]
Score is 0 for GIPRCNT values of 100 or above, 50 for GIPRCNT values of 0, and 100 for GIPRCNT values of -100.
In the case of `Brc1ccccc1Nc1ccc2nnc(-c3ccncc3)n2n1`, the growth was 101%. For the molecule `CCN1CCN(c2nc3ccccc3c3c(=O)c4cc(F)ccc4sc23)CC1`, the growth is 28.9%. As to `CN1CCc2c(c3ccccc3c3ccccc23)C1`, the growth is 62.9%.

As for `COc1cc(-c2nc(SC(C)C)nc(Nc3ccccc3C)c2C#N)cc(OC)c1OC`, the growth was 88.4%. Consider `O=C1c2[nH]cc(CN[C@@H]3CCCN3)c2C(=O)c2c1c(O)c1ccccc1c2O`, for which the growth is 38.1%. As for `Cn1c2ccc(Cl)cc2c2nn(C(=O)c3ccccc3)c(=O)nc21`, the growth was 112%. `CCC(=O)Nc1nnc(Cc2ccc(OC)c(OC)c2)s1`: the growth was 85.2%. Under `COc1ncnc2c1ncn2C/C(Br)=C(\Br)CCl` stands 94.8%; under `Cc1ccc2c(N/N=C\c3ccco3)cc(C)nc2n1`, 50.3%; under `N#Cc1c(O)c2c(c(O)c1C#N)C(=O)c1ccccc1C2=O`, 81.9%. With `Nc1nc2c(s1)CCc1c-2c(Br)n(Cc2ccccc2)c1Br` the figure was 91.5%. Regarding `CC(=O)c1cc(C)c(OC(=O)c2ccccc2)c(C)c1`, the growth was 105%. Consider `Oc1ccc(Cl)cc1CNc1nc2ccccc2[nH]1`, for which the growth is 59.6%. For the molecule `CN(C)C(=S)SCN1C(=O)c2ccc([N+](=O)[O-])cc2S1(=O)=O`, the growth is 92.6%.

As for `COc1ccccc1-n1c(SCc2cc(OC)c(OC)c(OC)c2)nc2ccc(Cl)cc2c1=O`, the growth is 5.01% (active). For the molecule `CC1(C)N=C(N)N=C(N)N1c1cccc(OCCOc2cccc([N+](=O)[O-])c2)c1`, the growth is 91%. With `COC(=O)c1cc(-c2ccc(C)cc2)n(C(=O)CSc2nc3sc(C(N)=O)c(C)c3c(=O)n2Cc2ccccc2)n1` the figure was -32.1% (active); with `COc1cc(-c2nc(SC(C)C)nc(Nc3cccc(C)c3)c2C#N)cc(OC)c1OC`, 102%; with `Cc1nc2ccc(Cl)cc2n1C`, 95.5%. As to `CC(=O)Nc1ccc(S(=O)(=O)N/N=C\c2ccc(Cl)c(Cl)c2)cc1`, the growth is 72.7%.

On to `COc1ccc(-c2nc3sc(C)nn3c2-c2nc3cc(C)c(C)cc3[nH]2)cc1`, for which the growth is 102%.

Regarding `Cc1nc2nc(C(F)(F)F)[nH]c2nc1C`, the growth is 98.7%.

`O=C1/C(=C/c2ccccc2F)CNC/C1=C\c1ccccc1F`: the growth is -38.8% (active). Consider `C[C@@H](Oc1cc(-c2cnn(C3CC4(CCCNC4)C3)c2)cnc1N)c1c(Cl)ccc(F)c1Cl` (stereo not given in full), for which the growth was -10.4% (active). Take `N#CCCN1CCN(CCC#N)C1=S`: the growth was 87.9%.

With `NC(=O)c1cc(I)ccc1NC(=O)COc1ccccc1`, the growth was 4.14% (active). Turning to `O=C1C=CC(=O)N1CCCCCCCCCCN1C(=O)C=CC1=O`, the growth is 147%. Turning to `Oc1ccccc1/C=N/Nc1nc2ccccc2s1`, the growth is 78.3%. Turning to `COc1ccc(C2CC(c3cc(OC)c(OC)c(OC)c3)=NN2c2ccc(S(N)(=O)=O)cc2)cc1` (stereo not given), the growth was 44.5%. With `Cc1ccc(C)c2c1sc1nc3nc4sc5ccccc5n4c(=N)c3c(=O)n12`, the growth is 69.1%. Turning to `Cc1nc(NC(=O)COc2cccc(/C=C3\COc4ccccc4C3=O)c2)sc1C`, the growth is 87.2%. For the molecule `O=C1/C(=C/c2ccc(Oc3ccccc3)cc2)N=C(c2ccccc2)N1CCc1cccs1`, the growth is 59.7%. As for `Cc1ccc(S(=O)(=O)N2CCc3ccc(O)c4c3C2CCc2ccccc2-4)cc1` (stereo not given), the growth is 111%. Regarding `Cc1ccc(S(=O)(=O)c2ccc3[nH]c(=O)[nH]c(=O)c3c2)cc1`, the growth is 102%. Under `COc1ccc(S(=O)(=O)ON=C2C=C(C)C(=O)C(C)=C2)cc1` stands 98.4%; under `Cc1ccc(C2SCC(=O)N2NC(=O)c2[nH]c3ccc(F)cc3c2-c2ccccc2)cc1` (stereo not given), 86.5%.

In the case of `c1ccc2c(c1)oc1cc3c(cc12)nnc1cccn13`, the growth was 111%. For `CCC12CCC3c4ccc(O)cc4CCC3C1CC(O)C2O` (stereo not given), the growth is 67.1%. Turning to `Cc1nc(-c2ccccc2)cc2c(O)c(C(=O)N/N=C/Cc3ccccc3)[nH]c(=O)c12`, the growth is 94.5%. On to `COc1cc(CNCCN2C(=O)c3ccc4c5c(ccc(c35)C2=O)C(=O)N(CCNCc2cc(OC)c(OC)c(OC)c2)C4=O)cc(OC)c1OC`, for which the growth was -92.7% (active).
